DRD3 agonist: activates the human D3 dopamine receptor; actives 0.58% (n = 410,000); max activation, %; D3R DiscoveRx beta-arrestin cells, luminescence, 90 min; in the data active = max activation above about 30%; also: 0% is about no effect
Target sequence (P35462 whole entry, looked up): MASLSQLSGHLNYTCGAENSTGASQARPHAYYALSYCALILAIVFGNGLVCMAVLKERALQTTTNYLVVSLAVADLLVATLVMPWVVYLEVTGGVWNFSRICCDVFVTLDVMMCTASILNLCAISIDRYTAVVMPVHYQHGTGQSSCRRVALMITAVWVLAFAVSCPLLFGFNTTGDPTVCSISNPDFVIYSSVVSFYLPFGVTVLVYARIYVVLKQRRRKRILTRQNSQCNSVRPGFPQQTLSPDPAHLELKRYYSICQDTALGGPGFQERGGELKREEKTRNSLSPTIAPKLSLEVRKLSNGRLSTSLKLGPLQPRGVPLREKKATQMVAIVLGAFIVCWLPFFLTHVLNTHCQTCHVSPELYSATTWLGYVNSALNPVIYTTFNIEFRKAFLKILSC
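Cells at 1500/well, incubated overnight, then treated with pinned compounds (dopamine as control) for 90 min at 37 degrees C. DiscoveRx reagent added for 30 - 60 minutes at room temperature; luminescence read.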
TGFb SMAD3 inh: blocks TGF-b signaling. HepG2 CAGA-GFP TGF-b/SMAD3 reporter, GFP fluorescence, 18 h; TGF-beta stimulated, 500 pg/mL final. Potency, µM (series often up to 46.1 µM), for inactives: at the top dose activity, negative = inhibition, hits mostly inhibitors. actives 1.2% (n = 410,000). AID 588855; also: potency is read from the fitted curve at half-maximal effect; % is scaled to controls: 0 for no effect and ±100 for the full control effect; nearly all actives have a fitted effect of over 65% in size
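HEPG2 CAGA-GFP cells (1000/well, DMEM with 1% FBS) were pre-incubated 2 h at 37 degrees C, given compound by pin tool, then stimulated with TGF-beta at 500 pg/mL final for 18 h before per-cell GFP fluorescence imaging.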
ATXN2 expr inh: ATXN2 expression inhibition; actives 0.72% (n = 360,000); Potency, µM (highest dose often 57 µM), inactives show at the top dose activity change, negative = inhibition, usual class: inhibitors; HEK-293 ATXN2-luciferase reporter, luminescence, 24 h; also: potency is read from the fitted curve at half-maximal effect; % is scaled to controls: 0 for no effect and ±100 for the full control effect; nearly all actives have a fitted effect of over 55% in size
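qHTS (up to 57 uM final) was run with 24 h compound exposure of reporter cells at 37 °C. Each well was multiplexed: SteadyGlo luminescence measured ATXN2-luciferase expression after a fluorogenic Gly-Phe-AFC viability readout (25 uM final).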
HepG2 tox: HepG2 cytotoxicity, counter-screen for TGF-b inhibitors | HepG2 CAGA-GFP viability, ATP luminescence, 18 h | actives 0.76% (n = 410,000) | Potency, µM (doses to about 46.1 µM), without a hit: at the top dose activity change, negative = cytotoxicity, usual class: cytotoxic; also: potency is read from the fitted curve at half-maximal effect
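HepG2 CAGA-GFP cells (1000/well, DMEM with 1% FBS) received compound, then TGF-beta at 500 pg/mL final, and were incubated 18 hours at 37 degrees C. Viability was read by CellTiter-Glo luminescence. Media-only wells were set as complete cell-killing and DMSO as no toxicity.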
ATXN viability: cell viability loss in ATXN counter-screen. Potency, µM (highest dose often 56.7 µM), usual class: cytotoxic. actives 0.49% (n = 400,000). AID 651635. S2 cells (HEK-293 line with an ATXN2-luciferase reporter) viability, CellTiter-Fluor protease fluorescence, 24 h; also: potency is read from the fitted curve at half-maximal effect; nearly all actives have a fitted effect of over 40% in size
DRD3 antagonist: D3 dopamine receptor (human) antagonism; P35462; D3R cells, DiscoveRx beta-arrestin luminescence, antagonist mode; active compounds read low; max response, negative = inhibition, %; actives 2.5% (n = 360,000); AID 652054; in the data active = max response below about -50%; inconclusive = no clear call, values can overlap the other calls; also: % is scaled to controls: 0 for no effect and ±100 for the full control effect
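Cells plated overnight at 1500 cells/well, then exposed to library compounds with dopamine controls for 90 minutes at 37 degrees C. DiscoveRx reagent added for 30–60 minutes at room temperature; luminescence read, quantitative HTS format.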
* hit, by the source's call; i = inactive; ? = inconclusive; nt = no result shown; [ ] = remark or other dose. Hits are enriched below; roughly 4.8% of the tested compounds scored in any of these assays. Unless noted, calls follow the shape of the dose curve; as a rule, active = well fitted curve in the direction sought with a large enough effect; inconclusive = small, poorly fitted or top-dose-only effect, or another doubt; inactive = no such curve, though single readings can be large; an effect the other way counts as inactive or inconclusive.

SMILES	DRD3 agonist	TGFb SMAD3 inh	ATXN2 expr inh	HepG2 tox	ATXN viability	DRD3 antagonist
COc1ccc(N=C2S/C(=C\c3ccc(Cl)c([N+](=O)[O-])c3)C(=O)N2CCN(C)C)cc1	-4	?	nt	-133%	10µM*	-128*
COc1ccccc1C1c2ccc3ccccc3c2Oc2ncn(CCCO)c(=N)c21 (configuration not stated)	4	0%	-30%	-32%	20µM*	1
COC(CNC(=O)c1cccnc1)OC	3	-2%	nt	-1%	i	22
Cc1ccc(NC(=O)c2c(Nc3ccccc3C)sc(C(=O)c3ccccc3)c2N)cc1	5	?	-9%	-54%	?	nt
CCC(=O)N1CCc2cc(S(=O)(=O)CCC(=O)N3CCN(c4cccc(C)c4)C(C)C3)ccc21 (configuration not stated)	12	-4%	?	-32%	i	nt
O=c1[nH]c(=S)[nH]c2n[nH]nc12	nt	-1%	nt	-12%	nt	nt
CC(=O)c1ccccc1-c1ccc2c(c1)CC(CNC(=O)Cc1c[nH]c3ccccc13)O2 (configuration not stated)	nt	nt	nt	nt	i	nt
CCN(CC)CCNc1ccnc2cc(Cl)ccc12	-30	-15%	?	-38%	i	-80*
CC(=O)c1ccc(N2CCN(c3ncnc4c3cnn4-c3cc(Cl)ccc3C)CC2)cc1	28	-13%	-19%	-13%	i	nt
COc1ccc(C2C3C=CCC(C)C3C(=O)N2Cc2ccccc2)cc1Cl (configuration not stated)	nt	?	nt	-35%	nt	nt
c1ccc(OCCOCCN2CCN(C(c3ccccc3)c3ccccc3)CC2)cc1	-30	?	-26%	-48%	i	-78*
COc1cc(C2c3c(-c4ccccc4O)n[nH]c3C(=O)N2Cc2ccco2)ccc1OCC(C)C (configuration not stated)	2	?	nt	-111%	nt	nt
CSc1nn(Cc2ccccc2C)c(NC(C)=O)c1S(=O)(=O)c1ccc(C)cc1	6	?	-21%	3%	?	nt
CCOC(=O)Cn1c(=O)oc2cc(S(=O)(=O)Nc3cccc(C)c3)ccc21	-4	-8%	-10%	-7%	i	-59*
NC(Cc1ccc(Cl)cc1)c1csc(NC(=O)NCCc2ccccc2)n1 (configuration not stated)	-10	?	?	-111%	28µM*	11
CN(C(=O)NCc1noc2ccccc12)c1cccc(Cl)c1	-2	-11%	7%	-9%	i	nt
O=C(COc1ccc(F)cc1)OCc1cc(=O)n2nc(C3CC3)sc2n1	-5	-10%	-11%	0%	i	nt
COc1ccc(CNC(C)CCc2ccccc2)cc1 (configuration not stated)	1	9%	-11%	0%	i	-55*
CCOc1ccc(C(=O)NCC(c2cccs2)N(C)C)cc1OCC (configuration not stated)	-7	-7%	5%	-20%	i	-59*
CCOc1c(Cl)cc(/C=C/C(=O)N(CC)CC(=O)Nc2ccc(NC(C)=O)cc2)cc1OC	-9	?	-4%	-29%	i	-53*
Cc1ccc(C(=O)O/N=C/c2c(Cl)n(C)c3ccccc23)cc1	-1	13%	1%	0%	i	0
O=C(Nc1cccc(Cl)c1)Nc1nnc(CC2=CCCCC2)s1	33*	-19%	-22%	-15%	i	14
COc1cc(CN(C(=O)c2ccc(Cl)cc2)C2CCS(=O)(=O)C2)cc(OC)c1OC (configuration not stated)	-9	-12%	2%	3%	i	nt
O=C(CN1CCCc2ccccc21)N/N=C/c1ccccc1O	-5	?	28µM*	-32%	i	-3
Cc1oc2cc3oc(=O)c(CCC(=O)N(C)CC(=O)O)c(C)c3cc2c1C	3	6%	-13%	-5%	i	-67*
SMILES	DRD3 agonist	TGFb SMAD3 inh	ATXN2 expr inh	HepG2 tox	ATXN viability	DRD3 antagonist
S=C(S)OC1CC2CC1C1CCCC21 (configuration not stated)	11	-10%	3%	23%	i	-80*
CN(C)c1ccc(/C=C/c2cccc3cc4ccccc4nc23)cc1	nt	1.6µM*	nt	14µM*	nt	nt
COc1ccc2sc(-c3ccccc3OC)c(-c3ccc(OCCN(C)C)cc3)c2c1	-42	16µM*	?	16µM*	nt	12
Cc1ccc(-c2nc3c(Cl)cc(C(F)(F)F)cn3c2Cc2ccsc2)cc1	-1	nt	11%	nt	i	-59*
C=CCNC(=S)NNC(=O)c1cccn(Cc2cccc(Cl)c2)c1=O	-21	8%	0%	0%	i	17
Cc1cccc(/C=N/NC(=O)c2cccc(Cl)c2)n1	0	-11%	?	-16%	?	?
O=C(CN1C2CCCC1CC(NC(=O)c1ccco1)C2)Nc1ccccc1 (configuration not stated)	-13	0%	-7%	-3%	i	-58*
CCOc1ccc(NC(=O)N2CCC(n3c(=O)[nH]c4ccccc43)CC2)cc1	4	-14%	4%	-20%	i	10
CN/C(=C/[N+](=O)[O-])NCCSCc1csc(CN(C)C)n1	6	3%	7%	10%	i	12
NC(=O)CCCn1c(C(=O)c2ccc(Cl)cc2)c2ccc([N+](=O)[O-])cc2[n+]1[O-]	2	?	?	-33%	18µM*	10
Cc1ccc2oc(-c3cc(NC(=O)CC(C)C)ccc3Cl)nc2c1	2	?	-12%	-80%	i	nt
Cc1cc(NS(=O)(=O)c2ccc(NC(=O)c3ccc([N+](=O)[O-])s3)cc2)nc(C)n1	1	?	-14%	-26%	?	18
CCc1nc2ccc(C(=O)NC3CCN(C)CC3)cn2c1N(C)CCC(C)C	1	?	0%	-39%	i	14
COc1cccc(C(=O)Nc2nc(-c3nnn(-c4cccc(Cl)c4C)c3C)ns2)c1	6	?	-1%	-52%	i	nt
Cc1ccc(NC(=O)CN2C(=O)CCc3ccccc32)cc1C	2	-19%	5%	-47%	i	nt
COc1cc(Nc2c3c(nc4ccccc24)CCCC3)cc(OC)c1OC	-8	-7%	35%	-49%	?	-27
OC1(c2ccc(OC(F)F)cc2)CSC(=Nc2cccnc2)N1Cc1ccco1 (configuration not stated)	57*	-17%	?	-21%	?	93
Cc1ccc(C)c(OCC(O)CN2CCc3ccccc3C2)c1C (configuration not stated)	-16	?	?	-23%	?	-115*
CCO[C@H](Cc1ccc(OCCc2ccc(OS(C)(=O)=O)cc2)cc1)C(=O)O	-21	nt	16%	nt	i	nt
Cc1cccc2c1c1ccc3c(c1n2C)C(=O)C=CC3=O	0	16µM*	nt	-37%	i	-28
CCc1ccccc1NC(=O)CN1CCCN(Cc2cc(C)ccc2C)S1(=O)=O	7	18µM*	nt	-35%	nt	nt

Screening results (PubChem BioAssay)
